Reference: article PMC4336329 (PLoS ONE, 2015)
In all, about 310,000 compounds went through this assay and about 14,000 (4.5%) showed an effect of 50% or more. Effects have a minus sign here. This excerpt belongs to a sample that is enriched for strong results.

Molecular target: human ether-à-go-go-related gene (hERG) potassium channel (human, UniProt Q12809)
Assay: primary screen, population patch clamp on CHO cells stably expressing hERG; higher = less effect of the substance
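Also: peak tail current of the secondary pulse compared with the same well before compound.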

Chain of human ether-à-go-go-related gene (hERG) potassium channel (Q12809 whole entry, looked up): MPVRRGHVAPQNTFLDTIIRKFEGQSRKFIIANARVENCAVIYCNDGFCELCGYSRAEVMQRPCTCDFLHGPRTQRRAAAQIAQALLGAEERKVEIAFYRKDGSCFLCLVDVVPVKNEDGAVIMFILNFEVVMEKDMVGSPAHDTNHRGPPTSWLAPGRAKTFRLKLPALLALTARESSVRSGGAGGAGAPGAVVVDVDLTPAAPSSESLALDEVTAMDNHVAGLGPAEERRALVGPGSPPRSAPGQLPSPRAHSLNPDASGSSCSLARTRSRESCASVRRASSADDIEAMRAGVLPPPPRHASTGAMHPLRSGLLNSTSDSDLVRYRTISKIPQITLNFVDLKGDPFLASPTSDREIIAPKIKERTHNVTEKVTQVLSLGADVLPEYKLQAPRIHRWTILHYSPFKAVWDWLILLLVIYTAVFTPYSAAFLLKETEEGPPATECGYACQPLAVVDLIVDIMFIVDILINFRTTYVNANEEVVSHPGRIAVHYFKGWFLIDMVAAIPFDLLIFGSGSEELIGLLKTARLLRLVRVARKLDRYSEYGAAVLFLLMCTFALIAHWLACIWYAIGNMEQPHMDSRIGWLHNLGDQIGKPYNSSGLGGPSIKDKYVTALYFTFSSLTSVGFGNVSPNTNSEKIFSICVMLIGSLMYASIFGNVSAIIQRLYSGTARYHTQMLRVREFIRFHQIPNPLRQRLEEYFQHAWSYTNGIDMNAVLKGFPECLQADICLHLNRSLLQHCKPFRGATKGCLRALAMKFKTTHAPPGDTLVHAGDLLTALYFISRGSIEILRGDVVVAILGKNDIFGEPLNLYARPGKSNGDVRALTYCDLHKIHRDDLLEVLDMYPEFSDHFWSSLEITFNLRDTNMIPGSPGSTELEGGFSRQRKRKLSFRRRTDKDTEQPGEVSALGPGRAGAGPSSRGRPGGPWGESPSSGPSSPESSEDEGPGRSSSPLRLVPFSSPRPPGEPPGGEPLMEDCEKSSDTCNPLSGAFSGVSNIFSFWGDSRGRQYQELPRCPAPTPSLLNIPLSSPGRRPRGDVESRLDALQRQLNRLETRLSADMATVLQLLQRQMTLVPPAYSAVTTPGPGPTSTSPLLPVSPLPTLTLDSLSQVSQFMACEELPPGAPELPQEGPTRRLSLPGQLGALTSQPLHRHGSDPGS

| Compound | hERG current change (%, negative = inhibition) at 10uM [%] |
| --- | --- |
| Oc1ccc(CN2CCN(Cc3ccccc3)CC2)c2cccnc12 | -13.9 |
| COc1ccc(-c2nc(C#N)c(NCCCN3CCOCC3)o2)cc1 | -13 |
| CCOC(=O)c1ccc(NC(=O)c2ccc3c(c2)C(=O)N(CC2CCCO2)C3=O)cc1 (stereo not drawn) | -1.87 |
| C=CCOCCN(CCOCC=C)C1=NS(=O)(=O)c2ccccc21 | 12.5 |
| CCOC(=O)c1cc(C(C)=O)c(=O)[nH]c1C | 12 |
| Cn1c(Nc2ccccc2)nc2ccccc21 | 1.74 |
| COc1cc(OC)c(N(C)C(=O)c2cc3c(s2)-c2ccccc2S(=O)(=O)C3)cc1Cl | -13.2 |
| O=C1CC(N2CCN(C/C=C/c3ccccc3)CC2)C(=O)N1Cc1ccc(N2CCCC2=O)cc1 (stereo not drawn) | -46.7 |
| CCOC(=O)c1cc(C)sc1NC(=O)CN1CCN(C(=O)c2ccco2)CC1 | -72.8 |
| Cc1ccc(CN2Cc3cccc4c3[C@@H](CC2=O)[C@H](O)[C@H](O)C4)cc1 | 19.6 |
| CCCCc1oc2c(c(=O)c1C)C(=O)CC(c1ccccc1)C2 (stereo not drawn) | -59.8 |
| O=S(=O)(c1ccc2c(c1)OCCO2)N1CCC(n2nnc3cc(C(F)(F)F)ccc32)CC1 | -16.4 |
| C=CCc1ccc(OCCCCN2CC(C)CC(C)C2)c(OC)c1.O=C(O)C(=O)O (stereo not drawn) | -67 |
| CCN1C(Nc2ccccc2)=NC[C@@H]1C | 15.2 |
| COc1ccccc1C(=O)C1CCCN(C(=O)Nc2ccccc2F)C1 (stereo not drawn) | 37.3 |
| O=C(/C=C/c1ccc(Br)cc1)NC(=S)N1C[C@H]2C[C@H](C1)c1cccc(=O)n1C2 | -57.9 |
| NC(=O)C1CCN(C(=O)c2ccc3c(c2)S(=O)(=O)c2ccccc2C3=O)CC1 | 2.8 |
| CCOC(=O)C1SC2(C(F)(F)C(F)F)CC1(O)c1c(c(OC)c3occc3c1OC)O2 (stereo not drawn) | -3.47 |
| N#Cc1c(-c2ccccc2)nc(SCC(=O)Nc2ccc(OC(F)(F)Cl)cc2)[nH]c1=O | 28.5 |
| Cc1ccc(-c2nnc(N3CCCCC3)c3ccccc23)cc1S(=O)(=O)N1CCN(C)CC1 | -58.7 |
| CNS(=O)(=O)c1cccc2cccnc12 | 11.1 |
| Clc1ccccc1Cn1nnc2c(Nc3ccccc3)ncnc21 | -0.775 |
| O=C(CN1CCOCC1)N/N=C/C=C/c1ccccc1 | -26.3 |

| Compound | hERG current change (%, negative = inhibition) at 10uM [%] |
| --- | --- |
| O=C(NC1CCCC1)C(c1ccc(F)cc1)N(C(=O)c1csnn1)C1CCCC1 (stereo not drawn) | 9.14 |
| Cc1c(Cl)c(C(=O)Nc2nc3ccccc3n2CCN2CCCCC2)nn1C | -68.1 |
| Cc1cccc(/C=C2\CS/C(=C\c3cccc(C)c3)C2=O)c1 | 0.505 |
| Cn1cc(CN2CCC(n3nccc3NC(=O)C3CCCC3)CC2)cn1 | 12.6 |
| O=C(c1cc([N+](=O)[O-])ccc1N1CCN(S(=O)(=O)c2ccc(Cl)c(Cl)c2)CC1)N1CCOCC1 | -52.4 |
| C=C1CCN([C@H](C(=O)NCc2ccccc2)C(C)C)S(=O)(=O)c2ccccc21 | 3.33 |
| CCOC(=O)C1(CCOc2ccccc2)CCN(Cc2ccc(OC)c(O)c2)CC1 | -82.2 |
| COc1ccc(N2CCN(CC(=O)NC(C)c3ccccc3)CC2)cc1 (stereo not drawn) | 20.6 |
| COc1ccccc1Cn1c(=S)[nH]c2ccccc2c1=O | 32.7 |
| CCCN1CCN(CCCNC(=S)Nc2ccc(OC)cc2)CC1 | -22.8 |
| COc1ccc(CNc2nc3ccccc3n2CCN2CCCCC2)cc1 | -59.7 |
| O=C(O)C1CCN(C(=O)c2ccco2)CC1 | 9.94 |
| COCC(=O)N1CCC(Oc2ccc(C(=O)NCCCC3CCCC3)cc2)CC1 | -71.5 |
| O=C(Nc1cc(=O)[nH]c2nc(-c3ccccc3)nn12)c1ccccc1Cl | 15.3 |
| CCOC(=O)C1CCCN(C2=NC(=O)/C(=C/c3ccc(OC)cc3OC)S2)C1 (stereo not drawn) | -52.6 |
| CCCCn1c(N)c(N(CCOC)C(=O)COC(=O)c2cc(CC)c(C)s2)c(=O)[nH]c1=O | 22 |
| Cc1ccc(CNC(=O)C2CCC(=O)N2Cc2ccccc2Cl)cc1 (stereo not drawn) | 2.52 |
| CC(C)NC(=O)/C(=C/c1ccco1)c1ccccc1 | -2.25 |
| CCOc1ccc(CNc2nc3ccccc3n2CCN2CCOCC2)cc1.Cl | -64.2 |
| Cc1noc(C)c1COc1cccc(C(=O)OCC(=O)N2CC(=O)Nc3ccccc32)c1 | -0.541 |
| O=C(Nc1ccccc1)Nc1ccncc1 | 6.4 |
| COc1ccc(OCC(=O)Nc2ccccc2Cl)cc1 | 13.7 |
| O=S(=O)(Cc1ccccc1)N1CCN(Cc2ccc(F)cc2Cl)CC1 | 4.56 |

| Compound | hERG current change (%, negative = inhibition) at 10uM [%] |
| --- | --- |
| CCCCNC(=O)c1ccccc1Cl | 21.5 |
| O=C(Nc1nccs1)C1CCN(S(=O)(=O)c2ccc(Cl)c(C(F)(F)F)c2)CC1 | -0.668 |
| CCC(=O)c1ccccc1OCCN1CCN(CC)CC1.O=C(O)C(=O)O | -13.7 |
| Cc1ccc(C(=O)NCC2CCCO2)cc1[N+](=O)[O-] (stereo not drawn) | 4.29 |
| O=C(NCc1cccnc1)c1ccccc1NS(=O)(=O)c1ccc(F)cc1F | 9.6 |
| CCN(CC(=O)Nc1ccc(Br)c(C)c1)CC(=O)NC(C)C | -4.86 |
| O=C(CNC(=O)c1ccccc1F)N/N=C/c1cc(Br)ccc1OCc1ccccc1 | -3.96 |
| Cc1nnc(SCC(=O)NC2CC2)n1CCc1ccccc1 | 13 |
| COc1ccc(Cl)cc1C(=O)Nn1c(-c2cccs2)nc2ccccc2c1=O | -5.47 |
| O=C(CSCc1ccc(Cl)cc1)N1CCN(Cc2ccc3c(c2)OCO3)CC1 | -48.2 |
| CCOC(=O)N1CCN(c2cc(C)c(C(C)=O)cc2F)CC1 | 2.71 |
| COC(=O)c1[nH]c2ccc(Cl)cc2c1NC(=O)CCN1CCOCC1 | 2.71 |
| CCN(CC)CCn1c2c(c(SCC(=O)Nc3ccc4c(c3)OCCO4)nc1=O)CCCC2 | -20.4 |
| Cc1ccc(OCCn2c(=O)cnc3ccccc32)cc1 | -9.95 |
| CCOC(=O)c1c(NC(=O)CCS(=O)(=O)c2ccccc2)sc2c1CCN(C)C2.Cl | -52.5 |
| CCOC(=O)c1c(Nc2ccccc2N)cc(C)nc1C | -13.9 |
| CC(Cl)C(=O)NNC(=O)CNS(=O)(=O)c1ccccc1 (stereo not drawn) | -0.478 |
| O=[N+]([O-])c1cc(-c2nnc(N3CCOCC3)c3ccccc23)ccc1N1CCOCC1 | -40.3 |
| CN1CCN(C(=O)C2(NC(=O)NCc3ccccc3)CCCCC2)CC1 | 13.2 |
| COC(=O)C1=C(c2ccc(-c3ccccc3)c(F)c2)C[C@@H]2CC[C@H]1N2C(=O)NC(C)C | -16.8 |
| Cc1nnc(-c2ccc(Cl)cc2)nc1NCCN(C)C | -38.9 |
| CCc1cc(=O)oc2cc(C)cc(OC(C)C(=O)NCCN3CCOCC3)c12 (stereo not drawn) | 4.16 |
| CC(C)(C)C(=O)N1CCN(c2ccc([N+](=O)[O-])c(NCC3CCCO3)c2)CC1 (stereo not drawn) | -20.8 |

| Compound | hERG current change (%, negative = inhibition) at 10uM [%] |
| --- | --- |
| O=C(Nc1ccnn1C1CCN(Cc2cccc(O)c2)CC1)C1CCCC1 | -36.5 |
| CCn1c(=O)cc(OCC(=O)N2CCN(c3ccc(F)cc3)CC2)c2ccccc21 | -69.8 |
| CCOCCn1c(=O)c2c(nc3n2CC(C)CN3CCc2ccccc2)n(C)c1=O (stereo not drawn) | -71.5 |
| Cc1ccc(C(C(=O)NCC2CCCO2)N(Cc2ccccc2)C(=O)c2ccc(-c3ccccc3)[nH]2)o1 (stereo not drawn) | -7.63 |
| COc1ccccc1C(O)(C(=O)NN(C)c1ccccc1)c1ccccc1OC | 9.03 |
| Cc1c(C=O)n(C)n(-c2ccccc2)c1=O | 11.5 |
| CCNc1nc2nc3ccc(C)cn3c(=O)c2cc1C(=O)NCC1CCCO1 (stereo not drawn) | -70.6 |
| CCc1ccc(CN(C)CC(O)COc2cccc3ccccc23)cc1 (stereo not drawn) | -25.2 |
| CCCCn1c(SCn2nnc3ccccc3c2=O)nc2cc(S(N)(=O)=O)ccc21 | -34.5 |
| COC(=O)c1[nH]c2ccccc2c1NC(=O)CN1CCN(Cc2ccc3c(c2)OCO3)CC1 | -73.7 |
| COc1cc(/C=C/C(=O)Nc2cc(S(=O)(=O)N3CCOCC3)ccc2N2CCCC2)cc(OC)c1OC | 24 |
| Cc1ccc(S(=O)(=O)N(C)C)cc1NC(=O)CN1CCN(Cc2ccccc2)CC1.Cl | -24.8 |
| CSc1cccc(NC(=O)CCS(=O)(=O)c2cccc3nonc23)c1 | -15.1 |
| NC(=O)CC(NC(=O)c1ccccc1)c1ccc(N2CCC(Cc3ccccc3)CC2)c([N+](=O)[O-])c1 (stereo not drawn) | 4.44 |
| COc1ccc(CN2C(=NC(=O)CCC3CCCC3)SC3CS(=O)(=O)CC32)cc1 (stereo not drawn) | 19.7 |
| CCOC(=O)c1ccc(NC(=S)Nc2ccc3[nH]c(=O)[nH]c3c2)cc1 | 1.23 |
| COc1ccc(C(=S)N2CCOCC2)cc1OC(=O)c1cccc([N+](=O)[O-])c1 | -39.9 |
| Cc1ccc(N2CCCn3c2cc(C)c(C#N)c3=O)cc1C | -21.4 |
| O=C(Nc1ccccc1N1CCCC1)c1ccc(Cl)cc1Cl | 8.88 |
| CC(=O)N1CCN(c2ccc(NC(=O)c3ccco3)cc2Cl)CC1 | 0.303 |
| CC(=O)NNC(=O)c1csc(Cc2c(Cl)sc3ccc(Cl)cc23)n1 | -19.6 |
